From PubChem BioAssay come the findings set out here.

The structures appear in SMILES notation. Activity calls are given as the source filed them.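 Rule for the calls, unless noted: active = visually confirmed hit in the image check and inhibition above 20%; inconclusive = visually confirmed hit but inhibition not above 20%; inactive = no visual hit in the image check.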

Assay [1] in a line: inhibitors of TNFa-induced NFkB p65 translocation, primary screen, imaging, HUVEC, MLSMR starter and 10KST1 sets (AID 438;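 active = inhibition above 20% together with a positive visual image hit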;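 note: compound added about 3h40 before a 20 min TNFalpha stimulation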;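 for inhibition: signal is the nuclear over cytoplasmic p65 intensity ratio per well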). As to conditions: HUVEC TNFa-induced p65 nuclear translocation; cell count: measured here: nuclei count (cytotoxicity indicator), at 2.08 µM; inhibition: at 2 µM, stronger effect = higher value, 0% TNFa-plus-vehicle, 100% no-TNFa wells.
Assay [2] is described as follows: inhibitors of mutant huntingtin aggregation, primary screen, imaging, exon1htt(103Q)mCFP cells, high-content imaging (AID 483;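 active = visual image review flags a hit and inhibition of aggregation exceeds 20%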;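 note: compound exposure lasted 3 days before fixation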;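 for nuclei count: percent of the per-plate median nuclei count of sample wells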). The note with it: exon1htt(103Q)mCFP cell line, aggregate imaging, at 2 µM; inhibition of aggregation: stronger effect = higher value; nuclei count: measured here: cell count, toxicity.
A short description of assay [3]: inhibitors of E-selectin induction by TNFa, primary screen, imaging, HUVEC, immunofluorescence, MLSMR starter and 10KST1 sets (AID 487).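 For inhibition: signal is fraction of cell area covered by stained E-selectin grains.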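 For nuclei count: 100% = median nuclei count of all wells on the same plate.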 The note with it: HUVEC TNFalpha-induced E-selectin immunofluorescence imaging, at 2 µM; inhibition: stronger effect = higher value; nuclei count: measured here: cell number, toxicity.
Assay [4] has as its target Voltage-gated potassium channel subunit beta-2 (Rattus norvegicus) (UniProt P62483). The experiment in a line: KvBeta enzyme negative modulators, primary screen, biochemical, NADPH fluorescence (AID 622;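 active = fluorescence slope higher than the sample average by over 3 SD, cut at about -0.22 in these data, passing the limit was not always enough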;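 note: slope of raw intensity against log time taken from 70 to 1610 s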). The note with it: recombinant KvBeta, 4-cyanobenzaldehyde reduction, at 10 µM, stronger effect = higher value.
Assay [5] shares this target. The experiment in a line: KvBeta positive modulators, primary screen, biochemical, NADPH fluorescence (AID 623;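 active = NADPH fluorescence slope more negative than the mean of all samples by about 3 SD, 99.7% confidence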;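 note: fluorescence intensity change per second fitted from 20 to 320 s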). The note with it: Recombinant KvBeta, NADPH fluorescence decrease slope, 10 min; at 10 µM; stronger effect = lower value.
Assay [6] concerns the target Alpha-2C adrenergic receptor (Homo sapiens) (UniProt P18825). Kind of assay: modulators of alpha2C/GIRK thallium flux, primary screen, cell-based, HEK293 alpha2C/GIRK1/2 (AID 624;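 active = fluorescence slope after compound addition differing from the mean of all screened samples at 99.7% confidence, in either direction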;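 note: slope of fluorescence ratio to pre-addition baseline per second over 15 to 24 s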). The note with it: thallium flux BTC fluorescence, at 10 µM, actives lie on both sides.
Assay [7] is described as follows: inhibitors of Sendai virus-induced IRF3 signaling, primary screen, TLR/RLR signaling modifier project, cell-based, Sendai virus stimulus, luciferase, 10K MLSCN set (AID 602276;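 active = inhibition at or above 50% at 10 µM; inactive = inhibition below 50%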;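 note: firefly luciferase from ISG56 promoter only with Renilla not read in this screen; 0% = Sendai virus plus DMSO and 100% = medium plus DMSO without virus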). The note with it: HEK293 RL24 IRF3 luciferase reporter, at 10 µM, stronger effect = higher value.
The nature of assay [8]: inhibitors of poly I:C-induced TLR3 signaling, primary screen, cell-based, poly I:C stimulus, luciferase, 10K MLSCN set (AID 602277;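 active = inhibition of the reporter signal at or above 50%; inactive = inhibition below 50%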). As to conditions: HEK293-TLR3 RL24 IRF3 luciferase reporter, at 10 µM, stronger effect = higher value.

Chain of Alpha-2C adrenergic receptor (Homo sapiens) (P18825 whole entry, looked up): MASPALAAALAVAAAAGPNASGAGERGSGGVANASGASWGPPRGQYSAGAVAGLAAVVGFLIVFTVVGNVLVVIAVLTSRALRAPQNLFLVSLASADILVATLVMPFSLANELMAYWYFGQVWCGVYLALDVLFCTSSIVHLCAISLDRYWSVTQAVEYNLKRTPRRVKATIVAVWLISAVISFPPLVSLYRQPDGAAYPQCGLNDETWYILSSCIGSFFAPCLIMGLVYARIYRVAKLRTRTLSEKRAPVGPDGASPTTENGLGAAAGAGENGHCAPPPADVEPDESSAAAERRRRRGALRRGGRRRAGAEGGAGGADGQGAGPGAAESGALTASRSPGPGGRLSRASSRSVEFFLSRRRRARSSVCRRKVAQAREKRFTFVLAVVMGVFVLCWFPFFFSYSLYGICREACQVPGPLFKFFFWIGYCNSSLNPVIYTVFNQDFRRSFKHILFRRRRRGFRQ
Chain of Voltage-gated potassium channel subunit beta-2 (Rattus norvegicus) (P62483 whole entry, looked up): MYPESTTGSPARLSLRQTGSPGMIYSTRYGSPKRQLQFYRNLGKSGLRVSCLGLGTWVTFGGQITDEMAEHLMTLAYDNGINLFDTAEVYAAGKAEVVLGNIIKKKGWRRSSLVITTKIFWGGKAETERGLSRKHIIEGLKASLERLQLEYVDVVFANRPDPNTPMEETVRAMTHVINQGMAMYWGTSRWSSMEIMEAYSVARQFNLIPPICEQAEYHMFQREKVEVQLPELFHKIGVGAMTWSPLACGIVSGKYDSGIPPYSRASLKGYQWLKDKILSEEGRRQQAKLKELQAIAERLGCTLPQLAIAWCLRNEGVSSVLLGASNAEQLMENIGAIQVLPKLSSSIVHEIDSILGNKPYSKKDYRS

On to `Cc1occc1-c1nnc(SCC(=O)N2CCc3ccccc32)o1`, for which, in assay [1], the cell count came to 679. Also, the inhibition in assay [1] is -1.9% (inactive); in assay [3], -7.2% (inactive); in assay [7], 5.8% (inactive); in assay [8], 5.93% (inactive). For the same compound, the inhibition of aggregation in assay [2] is 2.9% (inactive). Besides, the nuclei count in assay [2] stood at 73.2%; in assay [3] it was 106%. Further, in assay [4], the fluorescence slope is -0.478 (inactive). Moreover, the NADPH fluorescence slope in assay [5] was 2.9e-05 (inactive). Moreover, the slope in assay [6] is 0.00881 (inactive).

With `COC(=O)c1ccc2c(=O)n(CC3CCCO3)c(=S)[nH]c2c1` (centres undefined), the cell count in assay [1] was determined as 548. In addition, the inhibition in assay [1] is 16% (inactive); in assay [3] it was -137% (inactive); in assay [7], 14.9% (inactive); in assay [8], 12.3% (inactive). Moreover, in assay [2], the inhibition of aggregation is -9.1% (inactive). The nuclei count in assay [2] came out at 92.8%; in assay [3], 94.3%. Moreover, the fluorescence slope in assay [4] was -0.478 (inactive). Moreover, the NADPH fluorescence slope in assay [5] is -2.8e-05 (inactive). For the same compound, the slope in assay [6] was 0.00617 (inactive).

Take `CCOc1ccccc1N(C(=O)Cn1nnnc1-c1ccc(C)o1)C(CC)C(=O)NC(C)(C)C` (centres undefined): the cell count in assay [1] came out at 663. The inhibition in assay [1] is 1.6% (inactive); in assay [3], -61.8% (inactive); in assay [7], -5.79% (inactive); in assay [8], 11.2% (inactive). Besides, the inhibition of aggregation in assay [2] was -4.4% (inactive). Moreover, the nuclei count was 111% in assay [2] and 89.5% in assay [3]. Also, the fluorescence slope in assay [4] was -0.531 (inactive). For the same compound, the NADPH fluorescence slope in assay [5] was -6.1e-06 (inactive). Further, in assay [6], the slope is 0.00561 (inactive).

On to `Cc1ccccc1NC(=O)NCCCN1CCN(C2CCCCC2)CC1`, for which the cell count in assay [1] is 411. Moreover, the inhibition was -1.8% (inactive) in assay [1], -119% (inactive) in assay [3], 3.03% (inactive) in assay [7] and 13% (inactive) in assay [8]. Also, the inhibition of aggregation in assay [2] is 8.9% (inactive). In addition, the nuclei count in assay [2] turned out to be 81.8%; in assay [3], 108%. Further, the fluorescence slope in assay [4] is -0.61 (inactive). The NADPH fluorescence slope in assay [5] was 2.5e-06 (inactive). Besides, the slope in assay [6] is 0.00551 (inactive).

As for `CCOC(=O)CSc1ncnc2c1cnn2-c1ccc(C)cc1`, the cell count in assay [1] came to 296. Also, the inhibition in assay [1] was 2.4% (inactive); in assay [3], -3.4% (inactive); in assay [7] it was 22.8% (inactive); in assay [8] it was 21.8% (inactive). Moreover, the inhibition of aggregation in assay [2] was -24.2% (inactive). Also, the nuclei count in assay [2] stood at 108%; in assay [3] it was 129%. In assay [4], the fluorescence slope is -0.581 (inactive). Further, the NADPH fluorescence slope in assay [5] was -2e-05 (inactive). In assay [6], the slope is 0.00447 (inactive).

For the compound `COc1cc(NC2=CC(=O)CC(C)(C)C2)cc(OC)c1`, the cell count in assay [1] came out at 346. The inhibition in assay [1] was 7.5% (inactive); in assay [3], -3.1% (inactive); in assay [7], -4.89% (inactive); in assay [8] it was -12.1% (inactive). For the same compound, the inhibition of aggregation in assay [2] was -8.1% (inactive). In addition, the values for the nuclei count in assay [2] and in assay [3] were 110% and 103%, respectively. In addition, the fluorescence slope in assay [4] was -0.373 (inactive). In assay [5], the NADPH fluorescence slope is 6.9e-06 (inactive). In assay [6], the slope was 0.00551 (inactive).

With `c1ccc(-c2cnc(CSc3ncnc4sccc34)o2)cc1`, in assay [1], the cell count came out at 308. Further, the inhibition was 2.9% (inactive) in assay [1], -7.2% (inactive) in assay [3], -9.6% (inactive) in assay [7] and -51.1% (inactive) in assay [8]. Besides, the inhibition of aggregation in assay [2] is 27.8% (inactive). Besides, the nuclei count is 86.4% in assay [2] and 109% in assay [3]. Also, the fluorescence slope in assay [4] was -0.272 (inactive). Besides, in assay [5], the NADPH fluorescence slope is -1.7e-05 (inactive). In addition, in assay [6], the slope was 0.00879 (inactive).

Regarding `COC(=O)C1=C(CSCc2ccco2)NC(=O)NC1c1cc(C)ccc1C` (centres undefined), the cell count in assay [1] came out at 369. Also, the inhibition in assay [1] is -10.5% (inactive); in assay [3] it was -20.5% (inactive); in assay [7], -3.03% (inactive); in assay [8], -1.57% (inactive). In assay [2], the inhibition of aggregation is -15.1% (inactive). Further, the nuclei count stood at 115% in assay [2] and 109% in assay [3]. The fluorescence slope in assay [4] was -0.423 (inactive). Also, the NADPH fluorescence slope in assay [5] is 3.5e-05 (inactive). Besides, the slope in assay [6] was 0.00488 (inactive).

Regarding `CCN(CC)c1ccc2cc(NC(=O)CCC(=O)O)c(=O)oc2c1`, the cell count in assay [1] was determined as 463. The inhibition is -21.1% (inactive) in assay [1], -33% (inactive) in assay [3], 50.8% (active) in assay [7] and 92.5% (active) in assay [8]. Besides, the inhibition of aggregation in assay [2] was -6.8% (inactive). Moreover, the nuclei count in assay [2] was 95%; in assay [3], 101%. Also, in assay [4], the fluorescence slope is -0.0111 (active). For the same compound, the NADPH fluorescence slope in assay [5] was -5.3e-06 (inactive). The slope in assay [6] was 0.00247 (inactive).

With `CCCS(=O)(=O)N1CCN(Cc2ccc(OCc3ccccc3)c(OC)c2)CC1`, the cell count in assay [1] turned out to be 247. For the same compound, the inhibition in assay [1] is -5% (inactive); in assay [3], -25.9% (inactive); in assay [7] it was -20.2% (inactive); in assay [8] it was -19.3% (inactive). Moreover, the inhibition of aggregation in assay [2] is 9.9% (inactive). Besides, the values for the nuclei count in assay [2] and in assay [3] were 79.6% and 101%, respectively. The fluorescence slope in assay [4] is -0.549 (inactive). The NADPH fluorescence slope in assay [5] was -4.2e-05 (inactive). Moreover, in assay [6], the slope is 0.0062 (inactive).

On to `Cc1cc(=O)n(CCO)c(O)c1C#N`, for which the cell count in assay [1] stood at 735. Also, the inhibition in assay [1] was 0.3% (inactive); in assay [3], -22.2% (inactive); in assay [7] it was 18.6% (inactive); in assay [8] it was 15% (inactive). The inhibition of aggregation in assay [2] was -6.8% (inactive). Also, the figures for the nuclei count in assay [2] and in assay [3] were 94% and 110%, respectively. Further, the fluorescence slope in assay [4] is -0.351 (inactive). Besides, in assay [5], the NADPH fluorescence slope is 8.2e-06 (inactive). The slope in assay [6] was 0.00309 (inactive).

As to `CN(C)S(=O)(=O)c1ccc(C(=O)NCc2cccs2)cc1`, the cell count in assay [1] was found to be 436. Moreover, the inhibition in assay [1] was 4.7% (inactive); in assay [3], 15.4% (inactive); in assay [7] it was 3.68% (inactive); in assay [8] it was 3.16% (inactive). Besides, the inhibition of aggregation in assay [2] was 6.5% (inactive). Also, the figures for the nuclei count in assay [2] and in assay [3] were 105% and 125%, respectively. The fluorescence slope in assay [4] is -0.611 (inactive). Also, the NADPH fluorescence slope in assay [5] is -2.1e-05 (inactive). In addition, the slope in assay [6] was 0.00652 (inactive).

With `CC(C)CC(OC(=O)c1cccs1)C(=O)NCc1ccco1` (centres undefined), in assay [1], the cell count stood at 364. The inhibition was 19.1% (inactive) in assay [1], 2.7% (inactive) in assay [3], 6.99% (inactive) in assay [7] and 11.5% (inactive) in assay [8]. Besides, the inhibition of aggregation in assay [2] was -9% (inactive). Also, the nuclei count came out at 91.6% in assay [2] and 106% in assay [3]. Further, the fluorescence slope in assay [4] is -0.425 (inactive). Further, the NADPH fluorescence slope in assay [5] was -2.5e-05 (inactive). Further, in assay [6], the slope is 0.00495 (inactive).

In the case of `Cc1ccc(Nc2nc(N)nc(CN3CCCCCC3)n2)cc1`, the cell count in assay [1] is 350. Besides, the inhibition in assay [1] was 6.8% (inactive); in assay [3] it was 69.8% (active); in assay [7], 8.97% (inactive); in assay [8], 24.6% (inactive). In assay [2], the inhibition of aggregation was 2.4% (inactive). Further, the nuclei count in assay [2] is 96.1%; in assay [3] it was 88.8%. For the same compound, the fluorescence slope in assay [4] is -0.449 (inactive). Moreover, in assay [5], the NADPH fluorescence slope was -2.5e-05 (inactive). Moreover, in assay [6], the slope is 0.00438 (inactive).
